{"source": "PubChem BioAssay", "key": {"[1]": {"assay": "StAR promoter reporter inhibitors, counter-screen for LRH-1 inverse agonist project, cell-based, luminescence, high throughput (AID 651611; in the data active = inhibition above about 28%)", "details": "StAR promoter luciferase reporter counterscreen, at 3.6 µM, stronger effect = higher value"}, "[2]": {"molecular_target": "Nuclear receptor subfamily 5 group A member 2 (Homo sapiens) (UniProt O00482)", "sequence (O00482 whole entry, looked up)": "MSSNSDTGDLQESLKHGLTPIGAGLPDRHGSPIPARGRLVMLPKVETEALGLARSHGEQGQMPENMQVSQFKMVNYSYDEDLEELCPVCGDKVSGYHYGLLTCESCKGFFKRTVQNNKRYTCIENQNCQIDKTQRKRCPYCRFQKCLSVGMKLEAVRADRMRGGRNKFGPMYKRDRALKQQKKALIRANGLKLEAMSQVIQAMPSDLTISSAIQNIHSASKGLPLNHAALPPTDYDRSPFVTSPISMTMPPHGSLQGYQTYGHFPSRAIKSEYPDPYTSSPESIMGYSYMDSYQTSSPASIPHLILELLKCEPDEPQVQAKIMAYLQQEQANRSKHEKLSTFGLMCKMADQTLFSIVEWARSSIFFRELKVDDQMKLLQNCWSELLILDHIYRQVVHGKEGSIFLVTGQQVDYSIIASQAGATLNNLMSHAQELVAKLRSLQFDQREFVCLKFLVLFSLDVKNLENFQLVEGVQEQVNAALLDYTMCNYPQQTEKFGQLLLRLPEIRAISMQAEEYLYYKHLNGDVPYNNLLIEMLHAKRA", "assay": "NR5A2 activity suppression in reporter cells – cell-based, luminescence, confirmation (AID 651613; in the data active = inhibition above about 42%;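 also: HEK293T cells co-transfected with LRH-1 and StAR promoter luciferase reporter; 0% = vehicle wells and 100% = parental cells lacking receptor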)", "details": "cell-based LRH-1 luciferase reporter, inverse agonism; at 3.6 µM; stronger effect = higher value"}, "[3]": {"molecular_target": "Steroidogenic factor 1 (Homo sapiens) (UniProt Q13285)", "sequence (Q13285 whole entry, looked up)": "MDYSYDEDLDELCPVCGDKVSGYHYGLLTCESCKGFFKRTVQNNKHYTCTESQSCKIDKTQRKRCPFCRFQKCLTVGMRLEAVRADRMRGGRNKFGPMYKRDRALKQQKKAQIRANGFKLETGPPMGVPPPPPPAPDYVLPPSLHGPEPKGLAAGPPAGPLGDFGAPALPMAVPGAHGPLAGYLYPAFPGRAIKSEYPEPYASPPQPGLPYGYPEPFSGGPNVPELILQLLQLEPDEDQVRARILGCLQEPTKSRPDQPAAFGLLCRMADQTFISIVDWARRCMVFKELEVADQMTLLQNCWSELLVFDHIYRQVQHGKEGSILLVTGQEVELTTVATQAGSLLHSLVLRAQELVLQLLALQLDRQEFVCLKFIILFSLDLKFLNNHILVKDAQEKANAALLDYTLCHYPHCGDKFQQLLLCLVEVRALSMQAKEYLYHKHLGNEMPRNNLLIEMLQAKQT", "assay": "inverse agonism at SF1 nuclear receptor – cell-based, luminescence, high throughput, counter-screen for LRH-1 inverse agonist project (AID 651614; in the data active = inhibition above about 44%;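 also: cells cotransfected with StAR promoter reporter and SF1 expression vector; 0% = vehicle on cells with receptor and 100% = vehicle on cells lacking receptor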)", "details": "cell-based SF1 luciferase reporter, at 3.6 µM, stronger effect = higher value"}, "[4]": {"assay": "compounds suppressing VP16-driven luciferase signal – cell-based, luminescence, high throughput, counter-screen for LRH-1 inverse agonist project (AID 651615; in the data active = inhibition above about 33%)", "details": "Gal4-VP16 luciferase reporter cells, at 3.6 µM, stronger effect = higher value"}, "[5]": {"system": "transactivating tegument protein VP16 (Human herpesvirus 1)", "assay": "compounds suppressing VP16-driven luciferase signal – cell-based, luminescence, single concentration, counter-screen for SRC2 inhibitor project (AID 652007)", "details": "cell-based VP16 transactivation luciferase reporter, at 8.9 µM, stronger effect = higher value"}, "[6]": {"molecular_target": "Nuclear receptor coactivator 2 (Homo sapiens) (UniProt Q15596)", "sequence (Q15596 whole entry, looked up, the tested form may be a part)": "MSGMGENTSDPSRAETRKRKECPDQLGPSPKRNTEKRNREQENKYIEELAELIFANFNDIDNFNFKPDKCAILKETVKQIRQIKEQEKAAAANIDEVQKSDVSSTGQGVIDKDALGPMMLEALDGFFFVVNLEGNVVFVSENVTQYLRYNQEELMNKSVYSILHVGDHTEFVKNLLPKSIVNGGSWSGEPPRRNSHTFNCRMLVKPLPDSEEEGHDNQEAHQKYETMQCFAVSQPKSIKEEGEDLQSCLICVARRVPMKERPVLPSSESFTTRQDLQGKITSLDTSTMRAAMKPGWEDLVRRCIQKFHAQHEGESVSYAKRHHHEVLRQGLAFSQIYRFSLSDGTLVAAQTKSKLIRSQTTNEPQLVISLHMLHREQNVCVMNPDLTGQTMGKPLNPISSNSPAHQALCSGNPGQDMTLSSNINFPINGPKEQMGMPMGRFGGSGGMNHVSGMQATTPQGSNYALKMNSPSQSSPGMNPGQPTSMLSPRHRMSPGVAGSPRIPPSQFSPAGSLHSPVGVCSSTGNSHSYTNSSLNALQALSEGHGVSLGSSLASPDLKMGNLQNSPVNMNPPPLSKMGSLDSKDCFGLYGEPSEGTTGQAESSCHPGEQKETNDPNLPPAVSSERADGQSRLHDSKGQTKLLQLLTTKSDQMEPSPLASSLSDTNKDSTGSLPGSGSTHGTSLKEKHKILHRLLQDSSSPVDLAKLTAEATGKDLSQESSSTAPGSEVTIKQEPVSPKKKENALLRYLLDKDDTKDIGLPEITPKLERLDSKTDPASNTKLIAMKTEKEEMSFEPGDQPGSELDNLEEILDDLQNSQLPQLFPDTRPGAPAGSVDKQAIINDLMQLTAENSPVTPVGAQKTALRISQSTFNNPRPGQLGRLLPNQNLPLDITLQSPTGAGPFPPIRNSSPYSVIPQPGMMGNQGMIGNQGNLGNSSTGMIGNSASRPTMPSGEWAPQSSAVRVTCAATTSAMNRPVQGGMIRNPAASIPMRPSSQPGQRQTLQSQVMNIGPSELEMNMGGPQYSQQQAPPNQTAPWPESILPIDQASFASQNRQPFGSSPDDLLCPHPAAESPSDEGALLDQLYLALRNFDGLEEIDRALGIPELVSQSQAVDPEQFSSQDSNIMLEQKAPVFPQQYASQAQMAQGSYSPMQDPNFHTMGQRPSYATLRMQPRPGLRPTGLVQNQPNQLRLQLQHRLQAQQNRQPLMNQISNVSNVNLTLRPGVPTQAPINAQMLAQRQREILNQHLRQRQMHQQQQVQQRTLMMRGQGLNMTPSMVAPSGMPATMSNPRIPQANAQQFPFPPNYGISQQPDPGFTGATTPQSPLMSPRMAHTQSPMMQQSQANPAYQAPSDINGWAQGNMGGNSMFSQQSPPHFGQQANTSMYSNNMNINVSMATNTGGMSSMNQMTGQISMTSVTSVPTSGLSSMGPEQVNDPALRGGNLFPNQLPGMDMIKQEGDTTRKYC", "assay": "inhibition of GAL4-SRC2 driven luciferase expression – cell-based, luminescence, HEK293, triplicate, confirmation (AID 652008;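 active = mean inhibition above 46.5%, the solvent-only control mean plus 3 SD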;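 also: 0% = DMSO-treated cells and 100% = Gossypol at 36 µM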)", "details": "HEK293 GAL4-SRC2 luciferase reporter, at 8.9 µM, stronger effect = higher value"}, "[7]": {"assay": "VP16-driven transactivation reporter suppression – cell-based, luminescence, HEK293, counter-screen for COUP-TFII antagonist project (AID 687007; in the data active = inhibition above about 13%)", "details": "HEK293 Gal4-VP16 luciferase reporter, at 8.5 µM, stronger effect = higher value"}, "[8]": {"molecular_target": "COUP transcription factor 2 (Homo sapiens) (UniProt P24468)", "sequence (P24468 whole entry, looked up)": "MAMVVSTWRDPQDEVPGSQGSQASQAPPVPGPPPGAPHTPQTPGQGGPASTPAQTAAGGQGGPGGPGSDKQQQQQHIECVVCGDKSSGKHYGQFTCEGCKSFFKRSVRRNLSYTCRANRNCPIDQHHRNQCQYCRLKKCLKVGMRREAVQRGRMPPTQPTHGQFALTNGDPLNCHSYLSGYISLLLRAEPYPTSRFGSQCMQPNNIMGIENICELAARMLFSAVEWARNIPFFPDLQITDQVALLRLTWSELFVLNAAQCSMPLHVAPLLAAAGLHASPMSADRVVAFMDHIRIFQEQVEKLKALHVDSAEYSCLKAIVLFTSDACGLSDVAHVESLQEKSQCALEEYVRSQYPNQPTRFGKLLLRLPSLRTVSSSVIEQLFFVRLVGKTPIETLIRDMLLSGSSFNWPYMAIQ", "assay": "retest of COUP-TFII reporter suppressors – cell-based, luciferase reporter, HEK293, triplicate, confirmation (AID 687008;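 active = mean inhibition over three repeats above a set limit taken from the earlier primary screen, cut at about 38% in these data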;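 also: 100% = cells given the luciferase reporter alone without the COUP-TF2 vector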)", "details": "HEK293 NGFI-A luciferase reporter, luminescence; at 8.5 µM; stronger effect = higher value"}}, "note": "A number with no mark means an inactive call. This is one part of the list. Active and inactive are the calls of the source. Rule as the data show it, unless noted: active = inhibition above about 36%; inactive = the rest."}
{"smiles": "C=CC(=O)N1C/C(=C/c2ccc(Cl)cc2)C(=O)/C(=C\\c2ccc(Cl)cc2)C1", "values": [{"measurement": "inhibition", "setting": "[1]", "value": 17.8, "unit": "%"}, {"measurement": "inhibition", "setting": "[2]", "value": "84.7% (active)"}, {"measurement": "inhibition", "setting": "[3]", "value": "87.8% (active)"}, {"measurement": "inhibition", "setting": "[4]", "value": "65.8% (active)"}, {"measurement": "inhibition", "setting": "[5]", "value": "97% (active)"}, {"measurement": "inhibition", "setting": "[6]", "value": "88.4% (active)"}]}
{"smiles": "CCN(CC)CCC(=O)N1C/C(=C/c2ccccc2)C(=O)/C(=C\\c2ccccc2)C1", "values": [{"measurement": "inhibition", "setting": "[1]", "value": "57.8% (active)"}, {"measurement": "inhibition", "setting": "[2]", "value": "84.4% (active)"}, {"measurement": "inhibition", "setting": "[3]", "value": "86.8% (active)"}, {"measurement": "inhibition", "setting": "[4]", "value": "76.2% (active)"}, {"measurement": "inhibition", "setting": "[5]", "value": "84.8% (active)"}, {"measurement": "inhibition", "setting": "[6]", "value": 23.6, "unit": "%"}]}
{"smiles": "O=C(NCCOc1cccnc1)c1ccc(OC2CCN(Cc3ccccn3)CC2)cc1", "values": [{"measurement": "inhibition", "setting": "[1]", "value": "90.8% (active)"}, {"measurement": "inhibition", "setting": "[2]", "value": "105% (active)"}, {"measurement": "inhibition", "setting": "[3]", "value": "97.6% (active)"}, {"measurement": "inhibition", "setting": "[4]", "value": "87.7% (active)"}, {"measurement": "inhibition", "setting": "[5]", "value": 15.9, "unit": "%"}, {"measurement": "inhibition", "setting": "[6]", "value": "56.5% (active)"}]}
{"smiles": "C=CC(=O)N1C/C(=C/c2ccccc2)C(=O)/C(=C\\c2ccccc2)C1", "values": [{"measurement": "inhibition", "setting": "[1]", "value": -2.93, "unit": "%"}, {"measurement": "inhibition", "setting": "[2]", "value": "71.8% (active)"}, {"measurement": "inhibition", "setting": "[3]", "value": "77.5% (active)"}, {"measurement": "inhibition", "setting": "[4]", "value": "62.2% (active)"}, {"measurement": "inhibition", "setting": "[5]", "value": "88.6% (active)"}, {"measurement": "inhibition", "setting": "[6]", "value": "65.3% (active)"}]}
{"smiles": "CCC(C(=O)NCc1ccccc1)n1c(CSCCOc2ccccc2)nc2ccccc21", "note": "(stereo not given)", "values": [{"measurement": "inhibition", "setting": "[1]", "value": 21.1, "unit": "%"}, {"measurement": "inhibition", "setting": "[2]", "value": 21.6, "unit": "%"}, {"measurement": "inhibition", "setting": "[3]", "value": 25.1, "unit": "%"}, {"measurement": "inhibition", "setting": "[4]", "value": 29, "unit": "%"}, {"measurement": "inhibition", "setting": "[5]", "value": 19.5, "unit": "%"}, {"measurement": "inhibition", "setting": "[6]", "value": "78.3% (active)"}]}
{"smiles": "O=C(Nc1ccc(Cl)cc1)/C(=C/c1cccc(O)c1)c1nc2ccccc2s1", "values": [{"measurement": "inhibition", "setting": "[1]", "value": "52% (active)"}, {"measurement": "inhibition", "setting": "[2]", "value": "78.1% (active)"}, {"measurement": "inhibition", "setting": "[3]", "value": "78.1% (active)"}, {"measurement": "inhibition", "setting": "[4]", "value": "71.2% (active)"}, {"measurement": "inhibition", "setting": "[5]", "value": "48.6% (active)"}, {"measurement": "inhibition", "setting": "[6]", "value": "80.7% (active)"}]}
{"smiles": "CCOc1ccc(-c2cc(CCCC(=O)Nc3cccc(OC)c3)no2)cc1", "values": [{"measurement": "inhibition", "setting": "[1]", "value": "40.6% (active)"}, {"measurement": "inhibition", "setting": "[2]", "value": 40.9, "unit": "%"}, {"measurement": "inhibition", "setting": "[3]", "value": "48.5% (active)"}, {"measurement": "inhibition", "setting": "[4]", "value": 6.33, "unit": "%"}, {"measurement": "inhibition", "setting": "[5]", "value": "36.8% (active)"}, {"measurement": "inhibition", "setting": "[6]", "value": "58.9% (active)"}]}
{"smiles": "CC1C/C(=C\\c2cccnc2)C(=O)/C(=C/c2cccnc2)C1", "note": "(stereo not given)", "values": [{"measurement": "inhibition", "setting": "[1]", "value": "61.9% (active)"}, {"measurement": "inhibition", "setting": "[2]", "value": "100% (active)"}, {"measurement": "inhibition", "setting": "[3]", "value": "95.6% (active)"}, {"measurement": "inhibition", "setting": "[4]", "value": "91.5% (active)"}, {"measurement": "inhibition", "setting": "[5]", "value": "98% (active)"}, {"measurement": "inhibition", "setting": "[6]", "value": "93.9% (active)"}]}
{"smiles": "COc1ccc(NS(=O)(=O)c2ccc3c(c2)OCCO3)cc1OC", "values": [{"measurement": "inhibition", "setting": "[1]", "value": 10.4, "unit": "%"}, {"measurement": "inhibition", "setting": "[2]", "value": "69.7% (active)"}, {"measurement": "inhibition", "setting": "[3]", "value": "67.5% (active)"}, {"measurement": "inhibition", "setting": "[4]", "value": "35.5% (active)"}, {"measurement": "inhibition", "setting": "[5]", "value": 10.1, "unit": "%"}, {"measurement": "inhibition", "setting": "[6]", "value": 27.8, "unit": "%"}]}
{"smiles": "O=C(Nc1ccc(Br)cn1)C1CCN(S(=O)(=O)c2cccs2)CC1", "values": [{"measurement": "inhibition", "setting": "[7]", "value": "13.1% (active)"}, {"measurement": "inhibition", "setting": "[8]", "value": "48.2% (active)"}]}
{"smiles": "CCc1cc(-c2nnn(CCC3COCCO3)c2CC)ccc1-c1cn(Cc2ccc3ccccc3c2)nn1", "note": "(stereo not given)", "values": [{"measurement": "inhibition", "setting": "[7]", "value": -21.8, "unit": "%"}, {"measurement": "inhibition", "setting": "[8]", "value": "42% (active)"}]}
{"smiles": "CCn1nc(NC(=O)C(C)C)c2cc3cccc(C)c3nc21", "values": [{"measurement": "inhibition", "setting": "[5]", "value": 3.87, "unit": "%"}, {"measurement": "inhibition", "setting": "[6]", "value": 15.9, "unit": "%"}]}
{"smiles": "Nc1ccc2oc(-c3cccc4ccccc34)nc2c1", "values": [{"measurement": "inhibition", "setting": "[5]", "value": "38.3% (active)"}, {"measurement": "inhibition", "setting": "[6]", "value": "48.8% (active)"}]}
{"smiles": "COc1ccc(S(=O)(=O)n2ccc(-c3ccc(OCCN(C)c4ccccn4)cc3)n2)cc1", "values": [{"measurement": "inhibition", "setting": "[5]", "value": 3.56, "unit": "%"}, {"measurement": "inhibition", "setting": "[6]", "value": 30.2, "unit": "%"}]}
{"smiles": "O=C(O)CCSc1nnc(-c2ccc3c(c2)OCO3)o1", "values": [{"measurement": "inhibition", "setting": "[5]", "value": "45.9% (active)"}, {"measurement": "inhibition", "setting": "[6]", "value": "60.7% (active)"}]}
{"smiles": "O=[N+]([O-])c1ccc(Sc2nccn2Cc2ccccc2)c([N+](=O)[O-])c1", "values": [{"measurement": "inhibition", "setting": "[5]", "value": 4.42, "unit": "%"}, {"measurement": "inhibition", "setting": "[6]", "value": 32.1, "unit": "%"}]}
{"smiles": "COc1ccc(C(=O)Nn2c(SCC(=O)N3CCC(C)CC3)nc3ccccc3c2=O)cc1", "values": [{"measurement": "inhibition", "setting": "[5]", "value": 23.9, "unit": "%"}, {"measurement": "inhibition", "setting": "[6]", "value": 28.9, "unit": "%"}]}
{"smiles": "C[n+]1cc2c3c(ccc2c2ccc4cc5c(cc4c21)OCO5)OCO3", "values": [{"measurement": "inhibition", "setting": "[5]", "value": "96% (active)"}, {"measurement": "inhibition", "setting": "[6]", "value": "98.7% (active)"}]}
{"smiles": "NNC(=O)COc1ccc(-c2nccc(-c3ccc(F)cc3)n2)cc1", "values": [{"measurement": "inhibition", "setting": "[5]", "value": -14.6, "unit": "%"}, {"measurement": "inhibition", "setting": "[6]", "value": 32.3, "unit": "%"}]}
{"smiles": "CCC(Cc1ccccc1)NC(=O)C1CCN(c2nn3c(=O)cc(C)nc3s2)CC1", "note": "(stereo not given)", "values": [{"measurement": "inhibition", "setting": "[5]", "value": -17.6, "unit": "%"}, {"measurement": "inhibition", "setting": "[6]", "value": -18.8, "unit": "%"}]}
{"smiles": "CC(C)OC(=O)c1ccc(NCc2cc(O)ccc2O)cc1", "values": [{"measurement": "inhibition", "setting": "[5]", "value": "51.7% (active)"}, {"measurement": "inhibition", "setting": "[6]", "value": "54.8% (active)"}]}
{"smiles": "NNC(=O)c1[nH]c2ccc(Br)cc2c1-c1ccccc1", "values": [{"measurement": "inhibition", "setting": "[5]", "value": -11.1, "unit": "%"}, {"measurement": "inhibition", "setting": "[6]", "value": -1.32, "unit": "%"}]}
{"smiles": "O=c1[nH]c2ccc(Br)cc2c(=O)o1", "values": [{"measurement": "inhibition", "setting": "[5]", "value": "44.5% (active)"}, {"measurement": "inhibition", "setting": "[6]", "value": 34.9, "unit": "%"}]}
{"smiles": "O=C(Nc1nnc(SCCN2CCOCC2)s1)C1CC(=O)N(c2ccccc2)C1", "note": "(stereo not given)", "values": [{"measurement": "inhibition", "setting": "[5]", "value": 1.56, "unit": "%"}, {"measurement": "inhibition", "setting": "[6]", "value": -15.8, "unit": "%"}]}
{"smiles": "CC(=O)N1CCOc2ccc(S(=O)(=O)NCC3CCC(C(=O)Nc4ccc(C)cn4)CC3)cc21", "note": "(stereo not given)", "values": [{"measurement": "inhibition", "setting": "[5]", "value": 14.8, "unit": "%"}, {"measurement": "inhibition", "setting": "[6]", "value": 15.4, "unit": "%"}]}
{"smiles": "N#Cc1c(NC(=O)CCCC(=O)O)sc2c1CCCCC2", "values": [{"measurement": "inhibition", "setting": "[5]", "value": -8.88, "unit": "%"}, {"measurement": "inhibition", "setting": "[6]", "value": 44, "unit": "%"}]}
{"smiles": "CCn1c(Cl)c(C=O)s/c1=N\\S(=O)(=O)c1ccccc1", "values": [{"measurement": "inhibition", "setting": "[5]", "value": "59.6% (active)"}, {"measurement": "inhibition", "setting": "[6]", "value": 16, "unit": "%"}]}
